In the supplement of paper PMC8540655:
Unmarked numbers belong to inactive results.

System: Aedes aegypti larvae
Assay: larval motility relative to same well at 0 h (fraction); higher = more motile (less active compound), active = 0.4 or less
Details: 10 µM
Summary of the method: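 Aedes aegypti larvae were hatched at 25 °C in pond salt solution with yeast, collected after 18–24 h, and dispensed at about 10 per well (100 µL) in 96-well plates. Compounds were tested at 10 µM in 1% v/v DMSO, and each plate carried solvent and larvicide control wells. INVAPP movies of 200 frames at 100 ms intervals were recorded at 0, 2 and 24 h, and each value is the median of three independent larval batches. Relative motility is each well's score divided by that same well's starting score.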

Row | SMILES | larval motility (2 h) | larval motility (24 h)
1 | O=C(Cn1cnc2ccccc2c1=O)Nc1ccccc1 | 0.554 | 0.782
2 | CN(C(=O)C1(c2ccc(Cl)cc2)CCC1)c1ccccc1 | 1.1 | 1.21
3 | c1ccc(Cn2c(-c3ccccn3)nc3ccccc32)cc1 | 1.19 | 1.02
4 | CC(=O)Nc1cc(NS(=O)(=O)c2ccc(Cl)cc2)cc2c(Cl)n[nH]c12 | 0.744 | 0.752
5 | Nc1nc(C(F)(F)F)cc2c1[nH]c(=O)n2Cc1ccccc1 | 0.857 | 0.614
6 | CC[C@@]1(O)C(=O)OCc2c1cc1n(c2=O)Cc2cc3c(CN(C)C)c(O)ccc3nc2-1 | 0.831 | 0.876
7 | CCc1oc2ccccc2c1C(=O)c1ccc(O)cc1 | 1.07 | 1.17
8 | O=C(NC1CCCc2c1[nH]c1ccc(Cl)cc21)c1ccccn1 (centres undefined) | 1.38 | 1.01
9 | CN1c2ccc(Cl)cc2N(c2ccccc2)C(=O)c2cn(Cc3ccc(CN4CCOCC4)cc3)nc21 | 0.674 | 0.985
10 | N=C(N)NCCCCC(=O)Nc1cc(C(F)(F)F)cc(NC(=O)c2cc(C(=O)Nc3cc(C(F)(F)F)cc(NC(=O)CCCCNC(=N)N)c3O[C@@H]3CCNC3)ncn2)c1O[C@@H]1CCNC1 | 0.425 | 0.764
11 | CCc1cc(CCC(=O)Nc2ccccc2O)c(=O)[nH]c1C | 0.689 | 0.991
12 | Fc1ccc(-c2nc(-c3c[nH]c4ccc(Br)cc34)[nH]c2-c2ccc(F)cc2)cc1 | 0.737 | 0.9
13 | O=C(O)COc1cccc2c1CC[C@](O)(COC(=O)N(c1ccccc1)c1ccccc1)C2 | 0.909 | 0.745
14 | COc1ccc2nc(-c3ccccc3)cc(O)c2c1 | 1.08 | 0.908
15 | CCN(CC)CCn1c(=N)n(CC(O)COc2ccc(Cl)cc2Cl)c2ccccc21 (centres undefined) | 0.783 | 0.86
16 | CCCCc1ccc(-c2cc(C(=O)O)cc(-c3ccc(Cl)cc3)n2)cc1 | 0.642 | 0.563
17 | Cc1ccc(Oc2ccccc2-c2csc(NC3=NCCCN3)n2)c(C)c1 | 0.774 | 0.786
18 | Cn1cc(NC(=O)c2cc(NC(=O)c3ccc(/C=C/c4cnc5ccccc5c4)cc3)cn2C)cc1C(=O)NCCN1CCOCC1 | 1.3 | 0.773
19 | CCc1nc2ccccn2c1C(=O)NCc1ccccc1 | 1.39 | 0.997
20 | Cn1cncc1[C@@](N)(c1ccc(Cl)cc1)c1ccc2c(c1)c(-c1cccc(Cl)c1)cc(=O)n2C | 0.645 | 0.876
21 | Cc1cc(C2CCCCC2)n(O)c(=O)c1 | 0.66 | 1.09

Row | SMILES | larval motility (2 h) | larval motility (24 h)
22 | Oc1c(C(Nc2nc3ccccc3s2)c2ccc(OC(F)F)cc2)ccc2cccnc12 (centres undefined) | 0.53 | 1.26
23 | O=S(=O)(Nc1ccc(-n2cccc2)cc1)c1ccc(Cl)c(Cl)c1 | 1.06 | 0.808
24 | CC(N)C(=O)NC(CCCCN)C(=O)NC(CCCNC(=N)N)C(=O)NC(Cc1c[nH]cn1)C(=O)NC(Cc1c[nH]cn1)C(=O)NCC(=O)NC(Cc1ccc(O)cc1)C(=O)NC(CCCCN)C(=O)NC(CCCNC(=N)N)C(=O)NC(CCCCN)C(=O)NC(Cc1ccccc1)C(=O)NC(Cc1c[nH]cn1)C(N)=O (centres undefined) | 0.858 | 1.19
25 | COc1cc(Cc2cnc(N)nc2N)cc(OC)c1OC | 0.864 | 0.829
26 | Cc1cc(-c2ccccc2)c(C(=O)C(=O)Nc2ccc(N3CCN(c4ncc(F)cn4)CC3)cc2)n1C | 0.636 | 0.529
27 | O=C(O)c1sccc1S(=O)(=O)n1ccc2cc(Br)ccc21 | 0.657 | 0.741
28 | Nc1cnn(C2OC(CO)C(O)C2O)c(=O)n1 (centres undefined) | 1.16 | 1.33
29 | CCO/N=C/c1ccc(OCCCCN2CCN(c3ccncc3)C2=O)cc1 | 1.36 | 1.3
30 | Cc1[nH]c2ccccc2c1CC(=O)N[C@@H](Cc1ccccc1)C(=O)N(C)c1ccccc1 | 0.963 | 1.03
31 | Cc1c(OCC(F)(F)F)ccnc1CS(=O)c1nc2ccccc2[nH]1 (centres undefined) | 1.17 | 1.38
32 | CC(N)C12CC3CC(CC(C3)C1)C2 (centres undefined) | 1.14 | 0.773
33 | O=C(O)C[C@H]1CC[C@H](c2ccc(-c3ccc(Nc4ccc(C(F)(F)F)nc4)cn3)cc2)CC1 | 0.644 | 0.489
34 | O[C@@](Cn1cnnn1)(c1ccc(F)cc1F)C(F)(F)c1ccc(-c2ccc(OCC(F)(F)F)cc2)cn1 | 0.718 | 0.564
35 | Cc1cccc(C)c1C(=O)Nc1nc(-c2ccccn2)cc2ccccc12 | 0.564 | 1.01
36 | C[C@H]1COc2c(N3CCN(C)CC3)c(F)cc3c(=O)c(C(=O)O)cn1c23 | 0.447 | 0.712
37 | O=C(NN1C(=O)[C@@H]2C3C=CC([C@H]4C[C@@H]34)[C@@H]2C1=O)c1ccc(C(F)(F)F)cc1 | 0.844 | 0.599
38 | CO/N=C(\C(=O)N[C@@H]1C(=O)N2C(C(=O)OCOC(=O)C(C)(C)C)=C(/C=C\c3scnc3C)CS[C@H]12)c1csc(N)n1 | 1.51 | 1.18
39 | CNC(=O)C1O[C@@H](n2cnc3c(NCc4cccc(I)c4)nc(Cl)nc32)[C@H](O)[C@@H]1O (some centres undefined) | 0.688 | 0.817
40 | COc1cc(C(C(=O)NC2CCCCC2)N(C(=O)Cc2c[nH]c3ccccc23)c2ccc(C(C)C)cc2)cc(OC)c1OC (centres undefined) | 1.42 | 1.32
41 | NCCCc1ccccc1C(=O)Nc1ncc([N+](=O)O)s1 | 0.869 | 0.646
42 | OB1OCc2cc(Cl)ccc21 | 0.664 | 1.04

Row | SMILES | larval motility (2 h) | larval motility (24 h)
43 | COc1ccc(C2=CC(c3c(F)cccc3Cl)n3ncnc3N2)cc1 (centres undefined) | 0.637 | 0.619
44 | Nc1nc(-c2ccccc2)nc2[nH]nc(Nc3ccc(C(F)(F)F)cc3)c12 | 0.791 | 0.591
45 | CCc1cc(O)c(Oc2ccc(C(N)=O)cc2F)cc1F | 0.539 | 0.942
46 | Clc1cc2nc(C3CCNCC3)n(Cc3ccc(CNCCc4cnc[nH]4)cc3)c2cc1Cl | 0.575 | 0.981
47 | CC(C)CCN1C(=O)C(C2=NS(=O)(=O)c3cc(NS(C)(=O)=O)ccc3N2)=C(O)[C@@H]2[C@H]3CC[C@H](C3)[C@@H]21 | 0.853 | 0.888
48 | COc1ccc(NC(=O)CC2Sc3ncnn3C2=O)cc1 (centres undefined) | 0.728 | 0.333 (active)
49 | Nc1cc(N)c2nc(-c3ccccc3)c(Nc3ccc(F)cc3)nc2c1 | 0.877 | 0.892
50 | CC(C)/N=c1\cc2n(-c3ccc(Cl)cc3)c3ccccc3nc-2cc1Nc1ccc(Cl)cc1 | 0.957 | 0.786
51 | COc1ccc(OCc2ccc(COc3c(Cl)cccc3Cl)cc2)c(Cl)c1 | 1.19 | 1.03
52 | Clc1cc(Cl)c2c(c1)CCc1ccccc1C2n1ccnc1 (centres undefined) | 0.769 | 0.987
53 | CCCCCCCc1[nH]c2ccccc2c(=O)c1O | 0.74 | 0.565
54 | N#CCN1C(=O)COc2cc(F)c(N3C(=O)c4ccccc4C3=O)cc21 | 0.915 | 1.91
55 | NC(=O)C(c1ccccc1)(c1ccccc1)[C@H]1CCCN(CCc2ccc3c(c2)CCO3)C1 | 0.612 | 0.78
56 | CCC(C)n1ncn(-c2ccc(N3CCN(c4ccc(OCC5COC(Cn6cncn6)(c6ccc(Cl)cc6Cl)O5)cc4)CC3)cc2)c1=O (centres undefined) | 0.656 | 0.571
57 | CCCCN1C[C@H](O)[C@@H](O)[C@H](O)[C@H]1CO | 0.87 | 0.809
58 | O=C(NC(=O)N1CCCc2ccccc21)c1ccc(Cl)cc1Cl | 0.529 | 0.89
59 | O=C(c1cc(O)nc2ccccc12)N1CCN(c2ccccc2)CC1 | 0.848 | 0.897
60 | COc1ccc2cc3[n+](cc2c1OCCN(CCn1cncn1)Cc1ccc(F)cc1F)CCc1cc2c(cc1-3)OCO2 | 0.821 | 0.778
61 | CC(C)(C)NC(=O)[C@@H]1C[C@@H]2CCCC[C@@H]2CN1C[C@@H](O)[C@H](Cc1ccccc1)NC(=O)[C@H](CC(N)=O)NC(=O)c1ccc2ccccc2n1 | 1.43 | 1.49
62 | CC(C)C(=O)N[C@H]1[C@H]([C@H](O)[C@H](O)CO)OC(C(=O)O)=C[C@@H]1N=[N+]=[N-] | 1.64 | 1.56
